WRN inhibitor: qHTS for Inhibitors of WRN Helicase | Bifunctional 3'-5' exonuclease/ATP-dependent helicase WRN (Homo sapiens), Q14191 | Potency, µM (highest dose often 114 µM), without a hit: at the highest dose activity change, negative = inhibition, usual class: inhibitors | 0.46% of 360,000 active | AID 651768, 2012 | WRN helicase unwinding, fluorescent forked duplex, kinetic; note: % is set by controls: 0 for no effect and ±100 for the full control effect; nearly all actives have a fitted effect of over 55% in size
Target sequence (Q14191 whole entry, looked up): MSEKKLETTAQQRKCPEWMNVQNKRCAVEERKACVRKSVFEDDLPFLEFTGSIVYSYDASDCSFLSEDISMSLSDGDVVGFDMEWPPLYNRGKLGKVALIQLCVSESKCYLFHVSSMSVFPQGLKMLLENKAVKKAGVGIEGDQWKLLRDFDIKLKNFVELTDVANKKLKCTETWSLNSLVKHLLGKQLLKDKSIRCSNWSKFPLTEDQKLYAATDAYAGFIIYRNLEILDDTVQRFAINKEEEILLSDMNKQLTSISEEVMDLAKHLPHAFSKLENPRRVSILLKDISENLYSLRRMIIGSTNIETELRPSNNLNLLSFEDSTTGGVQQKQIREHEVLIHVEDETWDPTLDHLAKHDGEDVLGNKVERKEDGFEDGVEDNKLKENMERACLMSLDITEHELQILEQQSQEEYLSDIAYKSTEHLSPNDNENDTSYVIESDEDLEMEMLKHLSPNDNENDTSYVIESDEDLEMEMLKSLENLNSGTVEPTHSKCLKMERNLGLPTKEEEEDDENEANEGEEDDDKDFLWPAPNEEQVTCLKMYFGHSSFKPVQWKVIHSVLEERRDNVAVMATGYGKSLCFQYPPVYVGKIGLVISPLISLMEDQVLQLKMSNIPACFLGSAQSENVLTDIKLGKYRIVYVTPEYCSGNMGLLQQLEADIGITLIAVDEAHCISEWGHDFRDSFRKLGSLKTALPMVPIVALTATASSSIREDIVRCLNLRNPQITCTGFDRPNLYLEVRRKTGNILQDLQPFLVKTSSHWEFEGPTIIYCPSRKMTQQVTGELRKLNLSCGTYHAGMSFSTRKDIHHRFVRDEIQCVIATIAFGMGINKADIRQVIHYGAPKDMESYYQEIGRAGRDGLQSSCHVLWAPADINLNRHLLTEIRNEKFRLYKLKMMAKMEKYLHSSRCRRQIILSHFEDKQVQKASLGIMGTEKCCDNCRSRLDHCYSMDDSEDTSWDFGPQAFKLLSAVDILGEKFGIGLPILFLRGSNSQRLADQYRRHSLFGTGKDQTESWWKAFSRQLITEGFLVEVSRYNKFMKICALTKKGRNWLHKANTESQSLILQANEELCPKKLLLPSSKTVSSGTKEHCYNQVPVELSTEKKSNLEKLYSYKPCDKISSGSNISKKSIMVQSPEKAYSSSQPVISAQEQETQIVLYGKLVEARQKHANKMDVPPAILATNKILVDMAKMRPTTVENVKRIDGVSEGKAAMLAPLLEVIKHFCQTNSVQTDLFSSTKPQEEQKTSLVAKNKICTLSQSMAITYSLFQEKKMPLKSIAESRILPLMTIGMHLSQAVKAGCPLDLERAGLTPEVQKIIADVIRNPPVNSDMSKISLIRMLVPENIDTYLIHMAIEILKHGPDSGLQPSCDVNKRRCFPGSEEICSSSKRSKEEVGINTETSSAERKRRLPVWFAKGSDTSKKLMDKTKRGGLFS
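Kinetic red-fluorescence monitoring (525/598 nm) tracks WRN helicase activity after 100 nM fluorophore-quencher forked duplex and 2 mM ATP are added to 20 nM enzyme pretreated 15 min at room temperature with compound.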
Pol beta inh: qHTS Assay for Inhibitors of DNA Polymerase Beta. P06746. Potency, µM (titrated, usually from 114 µM), for the others: top-dose activity change, negative = inhibition, hits mostly inhibitors. Pol beta primer extension/strand displacement, fluorescence kinetic. 1.3% of 340,000 active; note: % is set by controls: 0 for no effect and ±100 for the full control effect
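Kinetic readout of DNA synthesis with strand displacement by Pol beta. Compound and 10 nM enzyme sit 15 min at room temperature; 50 nM substrate starts the reaction, read immediately and at 10 min.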
Pol eta inh: qHTS for Inhibitors of Polymerase Eta | DNA polymerase eta (Homo sapiens), Q9Y253 | recombinant Pol eta, fluorescent DNA replication assay | Potency, µM (highest dose often 114 µM), for inactives: at the highest dose activity change, negative = inhibition, usual class: inhibitors | 1.2% of 390,000 active | AID 588591, 2011; note: % is set by controls: 0 for no effect and ±100 for the full control effect
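Pol eta at 10 nM preincubated with compounds 15 min at room temperature; reaction started with fluorescent substrate (50 nM final) and read kinetically at 0 and 10 min.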
Pol iota inh: qHTS for Inhibitors of Polymerase Iota; DNA polymerase iota (Homo sapiens), Q9UNA4; Pol iota fluorescent replication assay, 10 min; Potency, µM (highest dose often 115 µM), for inactives: at the highest dose activity, negative = inhibition, most hits filed as inhibitors; 1% of 390,000 active; AID 588590, 2011
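Pol iota at 10 nM preincubated 15 min with compounds at room temperature; reaction started with fluorescent substrate, 50 nM final. Fluorescence read kinetically at 0 and 10 min; buffer-only wells as negative control.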
Pol kappa inh: qHTS for Inhibitors of Polymerase Kappa. DNA polymerase kappa (Homo sapiens), Q9UBT6. purified Pol kappa, fluorescent DNA synthesis assay, 10 min. Potency, µM (highest dose often 107 µM), without a hit: at the highest dose activity, negative = inhibition, most hits filed as inhibitors. 0.53% of 400,000 active. AID 588579, 2011; note: % is set by controls: 0 for no effect and ±100 for the full control effect
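50 nM final substrate added after 15 min RT preincubation of 10 nM Pol kappa with compound; fluorescence read at 0 and 10 min.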
FEN1 inhibitor: qHTS Assay for the Inhibitors of Human Flap endonuclease 1 (FEN1); Potency, µM (top dose mostly 114 µM), without a hit: at the top dose activity change, negative = inhibition, usual class: inhibitors; P39748; Recombinant FEN1 flap cleavage, fluorescence, 15 min; 0.35% of 390,000 active; AID 588795, 2011; note: % is set by controls: 0 for no effect and ±100 for the full control effect; nearly all actives have a fitted effect of over 65% in size
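Quantitative HTS format: each compound was titrated, incubated with 10 nM nuclease for 15 min at room temperature, then challenged with flap substrate at 50 nM final. Signal change over 15 min gave concentration–effect curves.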
Starred values were filed as active, the others as inactive; ? = inconclusive; · = no result shown; ! = repeats disagree; [ ] = another dose, or the depositor's remark. In the library only some 2.4% were active in any assay of this set; here they are far more common. Calls come from the whole dose curve; as a rule, active = well fitted curve in the direction sought with a large enough effect; inconclusive = small, poorly fitted or top-dose-only effect, or another doubt; inactive = no such curve, though single readings can be large; an effect the other way counts as inactive or inconclusive. Potency is the fitted concentration of half-maximal effect.

SMILES | WRN inhibitor | Pol beta inh | Pol eta inh | Pol iota inh | Pol kappa inh | FEN1 inhibitor
CCCNC(=O)c1ccc(-c2nc(CS(=O)(=O)c3ccc(C)cc3)c(C)o2)cc1 | · | ? | -19% | 17% | -3% | 0%
COc1ccc(NC(=O)CSc2nnc(-c3ccco3)c(-c3ccco3)n2)cc1OC | -27% | -20% | 50µM* | ? | ? | -25%
CCOC(=O)c1cccc(NS(=O)(=O)c2cc(-c3cnc(C4CC4)o3)ccc2C)c1 | · | -22% | -18% | -5% | -3%[60.1 µM] | -2%
CCC(C)NC(=O)NC(=O)CSc1nnc(-c2ccccc2F)n1C1CC1 (stereo not given) | 2% | 7% | -8% | 27% | -5% | -4%
O=C(/C=C/c1ccc(Br)o1)Nc1nnc(C2CC2)s1 | · | 25µM* | · | · | · | ·
CC(C)CCNC(=O)c1c[nH]c2ccc(S(=O)(=O)N3CCC4(CC3)OCCO4)cc2c1=O | -14% | 35µM* | -1% | 7% | -3% | -8%
Cc1ccc(-n2c(O)c(C=Nc3ccccc3-c3n[nH]c(=S)[nH]c3=O)c3ccccc3c2=O)c(C)c1 | 0% | 89µM* | ? | 45µM* | ? | ?
CC1=C(C(=O)NCc2ccc(Cl)cc2)C2(CCCCCC2)OC1=O | · | 6% | -11% | 2% | -15% | 2%
CC1=C(C(=O)Nc2cccc(Cl)c2)C2(CCCCCC2)OC1=O | · | 1% | -10% | 12% | -7%[60.1 µM] | -11%
O=c1cc(CN2CCN(c3ccc(O)cc3)CC2)nc2scc(-c3ccccc3)n12 | -14% | 11µM* | -18% | ? | -20% | 7%
Cc1nnc(Sc2cc(NCCO)c([N+](=O)[O-])c3nonc23)s1 | -24%[11.6 µM] | 27% | ? | ? | -21% | 40µM*
Cc1ccc(Sc2cncc3sc(C(N)=O)cc23)cc1 | · | · | · | · | 17%[60.1 µM] | ·
CN(C)c1ccc(CNC(=O)CCS(=O)(=O)c2ccc3c(c2)n(C)c(=O)c(=O)n3C)cc1 | -10% | 25µM* | -16% | 5% | 0% | -2%
C#CCOCCOCCOCCNc1nc(N2CCN(C(=O)CCCCCCCCCCNC(=O)[C@@H](CCSC)n3cc(CCO)nn3)CC2)nc(N2CCN(C(=O)CCCCCCCCCCNC(=O)[C@H]([C@@H](C)CC)n3cc(CCCCN=C(N)N)nn3)CC2)n1 | ? | · | 79µM* | ? | -22% | 22µM*
CCc1cccc(C)c1NC(=O)CCS(=O)(=O)c1ccc2c(c1)oc(=O)n2C | · | -17% | -2% | ? | -25% | -1%
O=C(/C=C/c1ccco1)NCc1ccc2c(c1)OCO2 | -2% | 20µM* | -7% | 6% | -1% | 0%
O=C(COC(=O)c1ccccc1NCCO)Nc1cccc(S(=O)(=O)NC2=NCCCCC2)c1 | -8%[11.6 µM] | · | ? | 40µM* | ? | -6%
O=S(=O)(Nc1cc(Br)cc2cccnc12)c1ccccc1 | · | · | · | 25% | -7% | -5%
O=C(O)c1ccc(N=Cc2c(O)ccc3ccccc23)cc1 | -2%[11.6 µM] | 57% | -16% | 13µM* | -13% | -11%
Cc1ccc(N=Cc2cccc(O)c2O)c(C)c1 | · | 10µM* | · | 3.5µM* | 20µM* | 4.5µM*
COc1ccc(/C=C2/C(=O)N(c3cccc(F)c3)N=C2C)c(OC)c1 | 1% | 28% | 11% | 1.1µM* | -9% | -4%
COc1cc(C(=O)Nc2cc(-c3ccccc3)[nH]n2)cc(OC)c1OC | 4% | -14% | -15% | -2% | -2% | 5%
Cc1cc(C)c2oc(C(=O)Nc3ccc(S(=O)(=O)Nc4nccs4)cc3)cc(=O)c2c1 | -9%[11.6 µM] | ? | ? | 79µM* | ? | -18%
COc1ccc(Nc2c3c(nc4ccc(NC(=O)/C=C/c5cc(OC)c(OC)c(OC)c5)cc24)CCCC3)cc1OC | · | 23% | 3% | ? | ? | -25%
Cc1nc2c(C(=O)N(C)Cc3ccccc3)c[nH]n2c(=O)c1Cc1ccc(Cl)cc1 | · | ? | -11% | 50µM* | 89µM* | ?
SMILES | WRN inhibitor | Pol beta inh | Pol eta inh | Pol iota inh | Pol kappa inh | FEN1 inhibitor
COc1cccc(NC(=O)Cn2c(=O)n(-c3cccc(OC)c3)c(=O)c3c4c(sc32)CCCC4)c1 | · | 4% | -5% | 24% | 8% | 24%
c1ccc(C[n+]2csc3ccccc32)cc1 | -32% | -10% | 2% | 2% | -8% | 2%
O=C(O)c1ccc2c(c1)C1C=CCC1C(c1cc3c(cc1Br)OCO3)N2 (stereo not given) | 1% | -2% | -15% | ? | -11% | -12%
COc1cccc(-n2c(SCC(=O)N3CCc4ccccc43)nnc2-c2c[nH]c3ccccc23)c1 | 4% | 0% | -4% | -1% | -3% | -13%
CCOc1cc(C(c2c(C)[nH]n(-c3ccccc3)c2=O)c2c(C)[nH]n(-c3ccccc3)c2=O)ccc1O | · | -2% | -19% | 1.6µM* | -7% | ?
Cc1cc(NC(=O)COc2cccc3cccnc23)no1 | · | 32µM* | · | · | · | ·
Cc1ccc2cc3c(N)c(C(=O)Nc4c(C)[nH]c(=O)[nH]c4=O)sc3nc2c1 | -30%[57.1 µM] | ? | ? | ? | -28% | ?
O=c1c(-c2cc(F)cc(F)c2)nc2cnc(N3CCNCC3)nc2n1CCc1ccccc1 | · | · | · | · | 1%[60.1 µM] | ·
CCOc1c(OC(C)=O)ccc(/C=C2\N=C(SCC)SC2=O)c1[N+](=O)[O-] | -4% | -5% | -14% | 7% | -4% | -9%
CN(C)c1ccc(NC(=O)Cn2c(SCc3ccc(F)cc3)nc3ccncc32)cc1 | · | -1% | 4% | -9% | -20% | -2%
CCOC(=O)C1=C(Cc2ccc(OC)cc2)C(=O)c2ccccc2C1=O | 50µM* | 0% | ? | ? | -13% | ?
COC(=O)C(N)Cc1ccc(O)cc1 (stereo not given) | -13% | -1% | -10% | -21% | 1% | 2%
CCOc1ccc(N2CSC3=C(C#N)C(c4ccco4)CC(=O)N3C2)cc1 (stereo not given) | 5% | 25µM* | 1% | 13% | 0% | -4%
c1ccc(-c2nc(-c3ccco3)n3ccccc23)cc1 | -24% | 35µM* | ? | -6% | -8% | -22%
Cc1ccc(/C=C/C(=O)Nc2nnc(SCc3ccc(C#N)cc3)s2)o1 | ? | 21% | ? | 40µM* | ? | 19%
CC(=O)Nc1cccc(-n2cc3c(c2-c2ccccc2Cl)c(=O)n(C)c(=O)n3C)c1 | · | 27% | 8% | ? | 89µM* | 8%
O=C(OCc1cc(=O)n2nc(C3CC3)sc2n1)c1ccc(NC(=O)c2ccccc2Cl)cc1 | · | 7% | -14% | 15% | -4%[60.1 µM] | 1%
CCN1CCN(c2cc(C)c3cc(NC(=O)c4cc(OC)c(OC)c(OC)c4)ccc3n2)CC1 | · | ? | ? | -24% | -13%[60.1 µM] | -33%
O=C(O)Cc1ccc(C(=O)c2ccccc2)s1 | · | 0% | 1% | -10% | -22% | -3%
Cc1ccc(C)c(N2CCN(C(=O)c3ccc(CS(=O)(=O)c4ccccc4C)o3)CC2)c1 | -18% | ? | -28% | 10% | -10% | -6%

Assay outcomes as filed in PubChem.
